# According to PubChem BioAssay AID1850 (Southern Research Specialized Biocontainment Screening …, 2009):
# The whole screen tested about 310,000 compounds, of which about 1,000 (0.32%) were called active. The list is a sample of the results. Measured potencies and affinities stand elsewhere. Unmarked numbers belong to inactive results. No rule for the calls is given here.
# Assay: PhoP regulon inhibitors, Salmonella typhi PhoP promoter GFP reporter, confirmatory (AID 1850);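 also: 0% = induced wells with vehicle and 100% = uninduced wells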
# Conditions: fluorescence, 4 h, at 50 µM, hits give high values
row,Structure (SMILES),inhibition
1,CCN(CC(=O)NC(=O)Nc1ccccc1F)Cc1ccccc1,-3.48%
2,CCN1CCN(C(=O)CCCn2c(C)c3cnn(-c4ccccc4)c(=O)c3c2C)CC1,-6.37%
3,O=C(CN(CCO)c1ccccc1)Nc1ccc(Cl)c(S(=O)(=O)N2CCOCC2)c1,-1.19%
4,Cc1ccc2[nH]c3c(NCc4ccccc4)ncnc3c2c1,-1.37%
5,Clc1ccc2[nH]c3c(NCC4CCCO4)ncnc3c2c1 (stereo not drawn),-14%
6,C=CCNc1ncnc2c1[nH]c1ccccc12,-0.69%
7,Clc1ccc2[nH]c3c(NCCN4CCOCC4)ncnc3c2c1,0.11%
8,CCCNC(=O)c1oc2ccc3c(c2c1C)C=CC(C)(C)O3,-5.94%
9,Cc1nc2ccccn2c1C(=O)NNC(=S)Nc1ccc(Cl)cc1,0.64%
10,COc1ccc(C[C@H]2CN3C(=NC[C@H]3Cc3ccccc3)N2CCNC(=O)c2ccc(C)c(Br)c2)cc1,26.2%
11,Cc1ccc(C(=O)NCCN2C3=NC[C@H](Cc4ccc(O)cc4)N3C[C@H]2Cc2ccc(O)cc2)cc1Br,12.4%
12,O=C(Nc1ccnn1C1CCN(C/C=C/c2ccccc2)CC1)C1CCCC1,-2.03%
13,COC(=O)C1=NN(c2ccc(C)cc2)C2(S1)SC(C(C)=O)=C(C)N2c1ccccc1 (stereo not drawn),-16.3%
14,OC(CNCCC(c1ccccc1)c1ccccc1)COc1ccccc1 (stereo not drawn),-4.1%
15,Cc1cc(Cl)ccc1OCC(O)CNCCc1ccc(S(N)(=O)=O)cc1 (stereo not drawn),-14.1%
16,COc1ccc(CCNCC(O)COc2ccc(Cl)cc2)cc1OC (stereo not drawn),5.92%
17,CC(C)(C)NCC(O)COc1ccc(Br)cc1 (stereo not drawn),-6.26%
18,OC(CNCc1ccc(Cl)cc1)COc1ccccc1 (stereo not drawn),11.1%
19,OC(CNCc1ccccc1)COc1ccccc1 (stereo not drawn),18.5%
20,CC(=O)c1cccc(OCC(O)CNCCc2ccc(Cl)cc2)c1 (stereo not drawn),4.73%
21,COc1ccc(NCC(O)COc2ccc(C(C)(C)C)cc2)cc1 (stereo not drawn),10.5%
22,CC1=NN(C(=O)c2c(Br)cnn2C)C(O)(C(F)(F)F)C1 (stereo not drawn),14.8%
23,CC(C)(C)c1ccc(C(=O)NNC(=S)NC(=O)c2cccnc2)cc1,7.73%
24,CCn1c(SCC(=O)Nc2oc(C)c3c(C)n[nH]c(=O)c23)nc2sc(C)c(C)c2c1=O,-1.81%
25,CCOc1ccc(NC(=O)C2CCCN(S(=O)(=O)c3ccc4[nH]c(=O)ccc4c3)C2)cc1 (stereo not drawn),4.78%

row,Structure (SMILES),inhibition
1,COc1ccc(NC2c3ccccc3C(=O)N2c2ccccn2)cc1 (stereo not drawn),0.4%
2,COc1ccc(C(C)=O)cc1CSc1nnc(Nc2ccc(C)cc2)s1,7.09%
3,Cc1nn2c(-c3cccnc3)ccnc2c1-c1ccccc1,-4.51%
4,COc1ccc(N2C(=O)CC(C#N)=C2N)cc1,17.1%
5,COc1ccc(-n2nc(C)c3c(=O)c4c([nH]c32)CCCC4)cc1,7.61%
6,Cc1cccc(NC(=O)CN2C(=O)C(C)Oc3ccccc32)n1 (stereo not drawn),-5.84%
7,CN1C(=O)Cc2cc(S(=O)(=O)N3CCN(c4ccc(Cl)cc4)CC3)ccc21,3.82%
8,C=CCc1c(C)nc(C)nc1N/N=C/c1ccccc1O,-9.46%
9,COc1ccc(OCCCC(=O)OC(C)C(=O)Nc2cccc(C(C)=O)c2)cc1 (stereo not drawn),15.1%
10,O=C(Cn1cc([N+](=O)[O-])ccc1=O)NCc1ccc(Cl)cc1Cl,-7.2%
11,COC(=O)c1ccc(CNCC(O)COc2ccc(-c3ccccc3)cc2)cc1 (stereo not drawn),10.8%
12,CC(C)N(CCNCC(O)COc1ccc(C(C)(C)c2ccccc2)cc1)C(C)C (stereo not drawn),-17.3%
13,COc1ccc(OC)c(-n2nnnc2SCC(=O)NCc2ccc3c(c2)OCO3)c1,0.94%
14,c1ccc2c(c1)[nH]c1ccncc12,-9.87%
15,c1ccc2c(c1)[nH]c1cnccc12,7.53%
16,COc1ccc2[nH]c3c(=S)nc[nH]c3c2c1,3.32%
17,COc1ccc2[nH]c3c(Cl)ncnc3c2c1,1.3%
18,COc1cc(NC(=O)CSc2nnc(-c3ccncc3)n2C2CCCCC2)ccc1NC(=O)c1ccco1,-17.8%
19,Cc1cc(C)c(S(=O)(=O)N2CCC(C(N)=O)CC2)cc1C,16.3%
20,COc1ccc(-c2sc(Nc3ccc(F)c(F)c3F)nc2CCC(=O)NN)cc1,4.23%
21,CS(=O)(=O)N1N=C(c2ccco2)CC1c1ccccc1 (stereo not drawn),-3.63%
22,NC(=O)C1CCN(C(=O)/C=C/c2cc(Br)ccc2F)CC1,-0.48%
23,CCOC(=O)CNC(=S)NN(C)C,10.8%
24,CC(C)(C)OC(=O)N[C@@H](Cc1ccccc1)C(=O)N1CCC(C(=O)N[C@@H](CCC(N)=O)C(=O)O)CC1,-2.12%
25,CCOc1ccc(CCNC(=O)c2cc(=O)[nH]c3ccc(S(=O)(=O)N(CC)CC)cc23)cc1OCC,-9.13%

row,Structure (SMILES),inhibition
1,O=C1C=C(O)c2cccc3cccc1c23,-13.1%
2,O=C1C(=O)c2cccc3cccc1c23,-2.11%
3,CCOc1cc(N2CCOCC2)c(OCC)cc1NC(=O)CC12CC3CC(CC(C3)C1)C2,-0.45%
4,COc1ccccc1Nc1nc(Cl)nc(NC(C)(C)C)n1,-9.98%
5,Clc1ccc(-c2nc(Cc3ccccc3)no2)cc1,11.6%
6,OCCNCc1cc(Br)ccc1OCc1ccccc1,-2.3%
7,OCCNCc1cc(Br)ccc1OCc1ccc(F)cc1,10.4%
8,CCSP1(=S)N=C(N2CCOCC2)C(C#N)=C2CCCN21 (stereo not drawn),-5.06%
9,Cc1cccc(NCC(=O)N/N=C\c2cccn2C)c1,-0.18%
10,O=C(NC(=S)NNC(=O)c1cc2ccccc2cc1O)c1ccco1,-70.1%
11,O=C(NNC(=O)c1cccs1)c1ccc(Br)o1,-19.9%
12,O=C(NC(=S)Nc1ccc(NC(=O)c2cccs2)cc1)c1ccco1,-1.46%
13,O=C(NNC(=O)c1ccccc1O)c1ccco1,14.9%
14,COc1ccc(C(=O)NNC(=S)NC(=O)/C=C/c2cccs2)cc1,12%
15,O=C(NC(=S)NNC(=O)c1ccccc1O)c1cccs1,7.92%
16,O=C(NNC(=O)c1cccs1)c1ccco1,0.32%
17,O=C(Nc1ccc(NC(=O)c2cccs2)cc1)c1ccc(Br)o1,3.54%
18,Cc1ccc(-c2nnn(CC(=O)Nc3ccccc3N3CCOCC3)n2)cc1,-3.19%
19,COC(=O)C(O)(c1ccc(N(C)C(=O)OC(C)C)cc1)C(F)(F)F (stereo not drawn),0.83%
20,CCOc1ccc(S(=O)(=O)N(C)c2ccc(OCC(=O)NC3=NCCS3)cc2)cc1,-20.3%
21,O=C(Nc1cccnc1Cl)c1cc(-c2ccc(F)cc2)on1,5.5%
22,CCN(CCn1cccn1)C(=O)c1cc(COc2ccc(F)c(F)c2)on1,6.34%
23,CCOC(=O)c1nc2c(=O)n(C)c(=O)n(C)c2n(C)c1=O,2.99%
24,Cc1cccc(NC(=O)CSc2nnc(NC(=O)C3CC3)s2)c1C,3.53%
25,O=C(NC(=S)NNC(=O)c1ccco1)c1ccccc1,21.3%

row,Structure (SMILES),inhibition
1,O=C(NC(=S)NNC(=O)c1ccco1)c1ccc(F)cc1,0.37%
2,O=C(Cc1ccc(Cl)cc1)NNC(=S)NC(=O)c1cccs1,11.9%
3,O=C(Cc1ccccc1)NNC(=O)c1cccs1,6.4%
4,CC(=O)N1CCN(c2ccccc2NC(=O)Cc2ccc(Cl)cc2)CC1,-3.34%
5,COC(=O)C(Cc1ccc(O)cc1)NC(=O)CCNC(=O)c1ccco1 (stereo not drawn),-6.89%
6,CCCc1cc(CN(C)C(=O)CC2C(=O)NCCN2Cc2ccccc2C)[nH]n1 (stereo not drawn),-5.02%
7,CC(NS(=O)(=O)c1ccccc1)C(=O)NCc1ccco1 (stereo not drawn),4.53%
8,COc1ccc(Nc2cc(C)c3ccccc3n2)cc1,-2.31%
9,Cc1ccc(Nc2cc(C)c3ccc(O)cc3n2)cc1C,9.14%
10,COC(=O)c1cc(Nc2cc(C)c3c(O)cccc3n2)cc(C(=O)OC)c1,-3.04%
11,CC(=O)Nc1ccc(Nc2cc(C)c3ccccc3n2)cc1,-5.65%
12,Cc1ccc(-c2cc(C(=O)OCC(=O)Nc3ncc(C(F)(F)F)cc3Cl)c3ccccc3n2)cc1,-6.32%
13,O=C(CN1c2ccccc2S(=O)(=O)c2ccccc21)Nc1ccccc1F,2.92%
14,CC(NC(=O)Cn1ncc(Cl)c(Cl)c1=O)C12CC3CC(CC(C3)C1)C2 (stereo not drawn),-18.9%
15,O=C(CN1C2=NCCCN2c2ccccc21)c1cccs1,9.76%
16,O=C(CN1C2=NCCN2c2ccccc21)c1ccc(Br)s1,13.2%
17,O=C(O)CN1C2=NCCCN2c2ccccc21,-7.68%
18,O=C(CN1C2=NCCCN2c2ccccc21)c1ccc2c(c1)OCO2,28.1%
19,CCOC(=O)Nc1cc(Br)c2c(c1)OCCO2,9.05%
20,CCCC[C@@H]1C[C@H]1[C@@H](NC(=O)c1ccco1)c1ccc(C(=O)OC)cc1,-1.55%
21,COc1ccc(CNC(=O)c2ccc3c(=O)n(-c4ccccc4)c(=O)[nH]c3c2)cc1,9.07%
22,Cc1cccc2cc(CN(CCCO)C(=O)Nc3cccc(Cl)c3)c(=O)[nH]c12,-2.46%
23,C=CCNc1nc(C(=O)OCC(=O)c2ccc(Cl)cc2)cs1,0.24%
